Bioassay records (PubChem)
Compounds with a hit are over-represented: about 19% of the library has one in this group of screens.
HT1080 IDH1KD tx = qHTS for induction of synthetic lethality in tumor cells producing 2HG: qHTS for the HT-1080-IDH1KD cell line; HT-1080 IDH1 knockdown viability, ATP luminescence, 48 h; Potency, µM (doses to about 46.1 µM), for the others: at the top dose activity, negative = toxicity, actives largely listed as cytotoxic; 360,000 tested, 2% active;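 also: potency is read from the fitted curve at half-maximal effect; 0% = DMSO wells and -100% = cell-free medium wells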
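IDH1KD HT-1080 cells, 750/well, RPMI + 5% FBS; compound pinned after 2 h settling; 48 h, 37 °C; CellTiter-Glo luminescence; % activity normalised to DMSO and no-cell wells; curves fitted, classed by r2 and efficacy.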
IL-1B inflam inh = qHTS for Inhibitors of Inflammasome Signaling: IL-1-beta AlphaLISA Primary Screen; THP-1 LPS/ATP IL-1B secretion, AlphaLISA, 16 h; active compounds read low; activity change, % at 57.5 µM; 360,000 tested, 4.7% active; in the data active = activity change below about -50%; inconclusive = mostly about -30% to -49%
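THP-1 cells pretreated 1 hr with compounds (up to 57.5 uM final), then stimulated with LPS (250 ng/mL final) plus ATP (1.25 mM final); secreted IL-1B measured by AlphaLISA after 16 hr, decreased signal indicating inhibition.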
HT1080NT lethal = qHTS for induction of synthetic lethality in tumor cells producing 2HG: qHTS for the HT-1080-NT fibrosarcoma cell line; Potency, µM (series often up to 46.1 µM), inactives show at the highest dose activity, negative = less viability, hits mostly cytotoxic; HT-1080-NT fibrosarcoma viability, CellTiter-Glo ATP luminescence, 48 h; AID 686970, 2013; 360,000 tested, 1.6% active;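 also: NT is the 2HG producing partner of a matched IDH1 knockdown line; potency is read from the fitted curve at half-maximal effect; 0% = DMSO-treated cells and -100% = media-only wells without cells; nearly all actives have a fitted effect of over 55% in size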
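Viability of the 2HG-overproducing fibrosarcoma line after 48 hours of compound exposure at 37 degrees C was determined by luminescence with CellTiter-Glo, and concentration-effect curves were then fitted and categorized.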
ELG1 repair inh = qHTS screen for small molecules that inhibit ELG1-dependent DNA repair in human embryonic kidney (HEK293T) cells expressing luciferase-tagged ELG1; HEK293T ELG1-luciferase reporter, luminescence, 16 h; DNA damage induced by 5-fluorouridine; Potency, µM (titrated, usually from 46.1 µM), inactives show at the highest dose activity change, negative = inhibition, actives largely listed as inhibitors; 330,000 tested, 2.3% active; also: potency is read from the fitted curve at half-maximal effect; nearly all actives have a fitted effect of over 55% in size
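5-Fluorouridine DNA damage + compound/DMSO, 2,000 cells/well, 16 h, 37 °C/5% CO2. ONE-Glo, 30 min RT, luminescence. Readout = decrease in reporter signal.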
DT40 TDP1 no CPT = qHTS for Inhibitors of human tyrosyl-DNA phosphodiesterase 1 (TDP1): qHTS in cells in absence of CPT; 420,000 tested, 15% active; Potency, µM (series often up to 46.2 µM), for inactives: top-dose activity change, negative = growth inhibition, usual class: inhibitors; DT40 Tdp1-/- hTDP1 cells, no CPT, ATP luminescence, 48 h; AID 686978, 2013; also: potency is read from the fitted curve at half-maximal effect; nearly all actives have a fitted effect of over 55% in size
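Growth kinetics read by CellTiter-Glo luminescence after ≥48 hr at 37 °C. Cells: DT40 Tdp1-/- stably carrying human TDP1, 400 per well, compound exposure in the absence of CPT (DMSO vehicle).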
DT40 TDP1 CPT = qHTS for Inhibitors of human tyrosyl-DNA phosphodiesterase 1 (TDP1): qHTS in cells in presence of CPT; chicken DT40 Tdp1-/-;hTDP1 cells + 20 nM CPT, ATP luminescence, 48 h; 420,000 tested, 12% active; Potency, µM (top dose mostly 46.2 µM), for the others: at the top dose activity change, negative = growth inhibition, actives largely listed as inhibitors; AID 686979, 2013; also: potency is read from the fitted curve at half-maximal effect; nearly all actives have a fitted effect of over 55% in size
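Chicken DT40 Tdp1-/- cells complemented with human TDP1, 400 cells/well, exposed to compounds plus 20 nM camptothecin for at least 48 h at 37 C; viability read as ATP content by CellTiter-Glo luminescence.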
Starred values were filed as active, the others as inactive; ? = inconclusive; · = not tested or not shown; ! = not active in a repeat; [ ] = another dose, or the depositor's remark. Unless noted, calls follow the shape of the dose curve; as a rule, active = well fitted curve in the direction sought with a large enough effect; inconclusive = small, poorly fitted or top-dose-only effect, or another doubt; inactive = no such curve, though single readings can be large; an effect the other way counts as inactive or inconclusive. Unless noted, % is scaled to controls: 0 for no effect and ±100 for the full control effect.

SMILES | HT1080 IDH1KD tx | IL-1B inflam inh | HT1080NT lethal | ELG1 repair inh | DT40 TDP1 no CPT | DT40 TDP1 CPT
COCCNc1nc(N)c([N+](=O)[O-])c(NCc2ccccc2)n1 | -10% | 92 | ? | 7% | ? | ?
O=C(CC(=O)Nc1cccc(F)c1)Nc1cccc(F)c1 | -11% | 7 | -1% | 14% | ? | ?
C[C@]12C=CC(=O)N[C@@H]1CC[C@@H]1[C@@H]2CC[C@]2(C)[C@@H](C(=O)Nc3cc(C(F)(F)F)ccc3C(F)(F)F)CC[C@@H]12 | · | · | · | · | -11% | -13%
COc1ccccc1/C=N/NC(=O)c1[nH]c(C)c(C(=O)N/N=C/c2ccccc2OC)c1C | 11% | -14 | 6% | ? | -1% | 12%
O=C(NC1CCCC1)c1cc(-c2ccc(Cl)cc2Cl)on1 | 8% | -21 | 10% | ? | -22% | 3%
Cc1nc2ccc(C(=O)NCCCn3ccnc3)cn2c1N(C)CC1CCCCC1 | -30% | ? | -28% | · | ? | ?
O=C(Nc1cccc(Cl)c1)Nc1ccnc(-c2cccnc2)n1 | -9% | 48 | -17% | ? | 21µM* | ?
Cc1nc2c(OCCN3C(=O)c4ccccc4C3=O)cccn2c1N(C)C(=O)CCC1CCCC1 | 22% | 13 | 21% | · | 7% | 4%
CCCCN1C(=O)c2ccc(C(=O)Nc3ccc(C)c(S(=O)(=O)N(C)C)c3)cc2C1=O | -12% | -9 | -12% | ? | 16µM* | ?
O=C(COc1ccccc1Cl)OCc1cc(=O)n2nc(C3CC3)sc2n1 | · | · | · | · | -14% | -23%
O=C(CCCn1c(=S)[nH]c2cc3c(cc2c1=O)OCO3)N1CCN(c2ccccc2F)CC1 | 0% | 9 | 7% | 23µM* | 18µM* | ?
CCCCCNS(=O)(=O)c1cc2c3c(c1)CCC(=O)N3CCC2 | 3% | 64 | 0% | 0% | -18% | ?
CCOc1ccccc1-c1nc(CN2CCN(C(=O)c3ccco3)CC2)c(C)o1 | 21% | -1 | 24% | 0% | -20% | -9%
O=C(CN1CCOCC1)N1c2ccccc2Sc2ccccc21 | 2% | 19 | -2% | 6% | 15% | -3%
COc1ccc(C2=CC(=O)C[C@H](COCc3ccccc3)N(C(=O)OC(C)(C)C)O2)cc1 | -14% | ? | -27% | · | 18µM* | ?
COc1cccc(-c2cc(=O)c3cc(NC(C)=O)ccc3[nH]2)c1 | ? | 59 | -8% | ? | 16µM* | ?
Cc1cc(=O)oc2cc(OCC(=O)NCCN3CCOCC3)c(Cl)cc12 | 16% | -11 | 14% | 13% | -10% | -5%
CCN(CC)S(=O)(=O)c1ccc2c(c1)N(CC(=O)NCCCN1CCN(c3ccccc3F)CC1)C(=O)CO2 | · | · | · | · | ? | 23µM*
CC(NC(=O)/C(=C/c1ccc2c(c1)OCO2)NC(=O)c1cccc([N+](=O)[O-])c1)C(=O)O (stereo unspecified) | 10% | -13 | 21% | 6% | -3% | -1%
CCc1ccccc1S(=O)(=O)Cc1ccc(C(=O)N2CCN(c3ccccc3OC)CC2)o1 | -27% | 6 | ? | 23µM* | 13µM* | 8.2µM*
Cc1ccccc1-c1cc(C(=O)NCc2ccco2)n(CC2CC(c3cccnc3)=NO2)n1 (stereo unspecified) | ? | -4 | ? | ? | 21µM* | 18µM*
O=C(O)/C=C\c1cn(-c2ccccc2)nc1-c1cc2ccccc2o1 | -13% | -5 | -3% | ? | -6% | 0%
O=C(NCCCn1cccn1)C1CCC(=O)N(CCc2ccccc2)C1 (stereo unspecified) | 2% | 3 | 10% | 2% | 22% | -2%
COc1ccccc1Nc1ccc(NC(=O)c2cccc([N+](=O)[O-])c2C)cc1 | -16% | -27 | -24% | ? | 18µM* | ?
CCOc1ccc(OCC)c(-c2c(=O)n(OCc3ccccc3C(=O)OC)c3ccccc3[n+]2[O-])c1 | -26% | -18 | -2% | ? | 13µM* | 13µM*
SMILES | HT1080 IDH1KD tx | IL-1B inflam inh | HT1080NT lethal | ELG1 repair inh | DT40 TDP1 no CPT | DT40 TDP1 CPT
CC(O)(COc1ccccc1)c1ccc2c(c1)CN(Cc1cccnc1)CCO2 (stereo unspecified) | · | · | · | · | -14% | 20%[9.04 µM]
O=C(Nc1oc2ccccc2c(=O)c1-c1ccc(Cl)cc1)c1ccco1 | -3% | 15 | -4% | -3% | 12% | -20%
Cc1ccccc1-n1nnnc1SCC(=O)c1c(N)n(C2CC2)c(=O)[nH]c1=O | -22% | 21 | -17% | 21µM* | ? | ?
O=S(=O)(NCc1ccccc1)c1ccc(Cl)cc1 | -1% | -3 | -9% | ? | -7% | -7%
C=CCn1c(C)cc(-c2csc(NC)n2)c1C | -14% | -96* | ? | 5% | ? | ?
O=C(C1CCCN(S(=O)(=O)c2ccc(Cl)cc2)C1)N(Cc1cccs1)C1CC1 (stereo unspecified) | -10% | ? | 3% | ? | 18µM* | ?
CN(C)CCNc1ccc(-c2nn(C)c(=O)c3ccccc23)cc1[N+](=O)[O-] | 15% | -4 | -2% | ? | 23µM* | ?
N#Cc1ccc(C23OCCN2CCn2nc4ccccc4c23)cc1 (stereo unspecified) | 0% | 43 | 8% | 1% | ? | ?
Cc1ccc(N(C)S(=O)(=O)c2ccc(C)cc2)cc1 | 0% | -2 | 4% | 1% | ? | ?
COc1ccc(-c2nc(SCC(=O)Nc3ccc4c(c3)OCCO4)c(-c3ccc(C)cc3)[nH]2)cc1OC | · | · | · | · | 18µM* | ?
COc1ccc(Cl)cc1C(=O)Nc1ccc(NC(=O)C(C)C)cc1 | ? | -60* | -17% | 7% | 18µM* | 18µM*
CC(=O)Nc1ccc(S(=O)(=O)NC(C)C(=O)NCCc2ccc(F)cc2)cc1 (stereo unspecified) | 10% | 22 | 5% | -5% | -10% | 8%
CCNC(=O)CC1C(=O)N(c2ccc(F)cc2)C(=O)N1CCOC (stereo unspecified) | · | · | · | · | -1% | 7%
Cc1nc(SCC(=O)c2ccc(Cl)s2)c2oc3ccccc3c2n1 | 11% | 9 | 1% | 2% | ? | ?
